# About 79,000 compounds went through this panel and 15% of them were active in at least one assay; those are over-represented in the sample as a whole. Unmarked numbers belong to inactive results. Rule as the data show it: active = growth inhibition above about 70%; inactive = the rest.
# Assay: NCI Yeast Anticancer Drug Screen. Data for the bub3 strain (AID 167)
# Conditions: S. cerevisiae bub3 mutant strain, at 50.0 µM, active compounds read high
# In short: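 Yeast carrying a defined mutation is treated with each compound, and growth is compared with that of vehicle-exposed cells to give inhibition.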
row,Compound,growth inhibition
1,O=C(CCCl)OC1CCCC1,-5.65%
2,NC(CS(=O)Cc1ccccc1)C(=O)O (centres undefined),-2.8%
3,CC(=O)OCCc1cccc(C)c1,-10.7%
4,CCc1nc(=S)c2cnn(-c3ccccc3)c2[nH]1,8.05%
5,CC(C)N(CCn1c2c3ccccc3ccc2c2oc(=O)c3ccccc3c21)C(C)C,-2.95%
6,COc1ccc(/C=C2\N=C(c3cccc(Cl)c3)OC2=O)cc1OC,6.3%
7,O=C1C(CO)=C[C@H](O)[C@H]2O[C@@H]12,8.65%
8,O=C(O)c1ccccc1SC(Sc1ccccc1C(=O)O)c1ccc2c(c1)OCO2,33.6%
9,O=S(=O)([N-]c1nc2ccccc2nc1-[n+]1ccccc1)c1ccccc1,-2.2%
10,CCCCC(O)(CCCC)CC(C)C,-16.7%
11,O=C1CCCC(CCc2ccccc2)O1 (centres undefined),-37.1%
12,O=C1c2ccccc2C(=O)N1CCc1ccccc1,16.6%
13,NCCC(=O)O,-13.8%
14,Nc1cc(S(=O)(=O)O)nc(N)[n+]1[O-],-13.3%
15,CC(O)c1cccc(NC(=O)Nc2ccc(Cl)c(Cl)c2)c1 (centres undefined),43.8%
16,CNC(=O)OCc1nc(N=[N+]=[N-])n(C)c1COC(=O)NC,2.2%
17,Cc1ccc(C2(c3ccc(C)cc3)OCC(C)(CBr)CO2)cc1,1.6%
18,C/C(=N\N=C(/C)c1ccc(N)cc1)c1ccc(N)cc1,13.9%
19,CCOC(C)C1C2CCCCC21 (centres undefined),4.85%

# Reference: PubChem BioAssay (NCI)
